# This is part of a sample that, as a whole, favours compounds with a hit. Of some 83,000 tested, about 20% had one in any assay.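 Percent growth is the endpoint: 0 to 100 indicates growth inhibition (40 means 60% inhibition), 0 means no net growth, and negative values indicate cell death.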 A number with no mark means an inactive call. The source made the active and inactive calls. Rule for the calls: active = growth percent below 10; inactive = the rest.
# Experiments:
# Assay in all cases: NCI-60 one-dose screen, 48 h (100 = growth as untreated, 0 = no growth, -100 = all killed)
# Settings in all cases: 10 µM unless noted
# [1] = tested on: SK-MEL-2 melanoma
# [2] = tested on: EKVX NSCLC
# [3] = tested on: SN12C renal
# [4] = tested on: UO-31 renal
# [5] = tested on: TK-10 renal
# [6] = tested on: ACHN renal
# [7] = tested on: CAKI-1 renal
# [8] = tested on: A498 renal
# [9] = tested on: CCRF-CEM leukemia
# [10] = tested on: MOLT-4 leukemia
# [11] = tested on: SR leukemia
# [12] = tested on: RPMI-8226 leukemia
# [13] = tested on: OVCAR-8 ovarian
# [14] = tested on: OVCAR-5 ovarian
# [15] = tested on: OVCAR-4 ovarian
# [16] = tested on: SK-OV-3 ovarian
# [17] = tested on: IGROV1 ovarian
# [18] = tested on: OVCAR-3 ovarian
# [19] = tested on: HS 578T breast
# [20] = tested on: NCI/ADR-RES ovarian
SMILES,growth [1],growth [2],growth [3],growth [4],growth [5],growth [6],growth [7],growth [8],growth [9],growth [10],growth [11],growth [12],growth [13],growth [14],growth [15],growth [16] [%],growth [17],growth [18],growth [19],growth [20]
CC1(C)CC[C@]2(C(=O)O)CC[C@]3(C)C(=CCC4[C@@]5(C)C[C@@H](O)[C@@H]6OC(c7ccccc7Br)OC[C@@]6(C)C5CC[C@]43C)C2C1 (stereo not given in full),-1.06% (active),18.4%,14.9%,15.5%,21%,9.85% (active),14.6%,23.7%,13.1%,10.5%,12.5%,8.21% (active),14.7%,36%,33.1%,40.2,35%,9.3% (active),31.9%,11.5%
CCN(CC)CCOc1ccc(Nc2ncc3cc(-c4ccc(O)c(C#N)c4)c(=O)n(C)c3n2)cc1,105%,139%,69.5%,67.6%,96.8%,40.1%,45.9%,113%,-25.5% (active),3.63% (active),-8.11% (active),65%,92.8%,88.2%,89.3%,64.7,46.9%,83.7%,76.5%,114%
COc1cc(C2CC(c3cc(OC)c(OC)c(OC)c3)=NN2C(C)=O)ccc1OCc1ccc(F)cc1 (stereo not given),69.5%,59.4%,53.9%,29.7%,50.5%,59.2%,53.2%,59.4%,59.9%,30.6%,39.7%,36.6%,61.9%,57.8%,42.1%,80.1,45.8%,70.3%,58.8%,60.6%
COc1cc2c(c(OC)c1OC)C(=O)CC(c1cccc(NC(=O)c3cc(NC(=O)[C@@H](N)CO)ccc3C)c1)O2 (stereo not given in full),111%,108%,102%,92%,105%,107%,99.9%,126%,102%,114%,100%,108%,104%,101%,112%,111,114%,121%,110%,104%
COc1cc2oc(-c3cccc(C(=O)Nc4ccc(Cl)cc4)c3)cc(=O)c2c(OCCNC(=O)[C@@H](N)CCC(=O)O)c1OC,104%,70.8%,61.6%,80.1%,114%,92.5%,68.9%,157%,75.6%,36.6%,42.7%,25.5%,73.7%,76.9%,91.9%,88.8,62.9%,113%,88.9%,97.4%
COC1=C[C@]23CCC(=O)N2CCc2cc4c(cc2[C@@H]3[C@@H]1OC(=O)[C@H](C)O)OCO4,58.5%,43%,57.8%,26.4%,47.7%,5.84% (active),15%,-9.89% (active),1.16% (active),2.59% (active),-11.9% (active),-17.9% (active),29.1%,46.4%,13.1%,23.5,20%,-2.32% (active),53.9%,74.6%
COc1ccc2[nH]cc(-c3nnc(N)nc3-c3c[nH]c4ncc(Br)cc34)c2c1,104%,82.6%,77.1%,65.9%,101%,59%,70%,87.7%,88.9%,70.8%,67.8%,76.8%,82.5%,97.9%,96.6%,76.2,48.3%,104%,70.1%,97.9%
C=C1CCC2C3(C)COC(c4ccc(F)cc4)OC3CCC2(C)C1C/C=C1/C(=O)OCC1O (stereo not given),-63.2% (active),5.53% (active),-11.3% (active),-90.6% (active),-35.8% (active),-97.6% (active),-5.17% (active),89.6%,11.4%,8.65% (active),7.55% (active),6.7% (active),-61.5% (active),-6.07% (active),0.389% (active),40.5,-26.3% (active),-82% (active),-5.65% (active),-22.4% (active)
C=C1CC[C@@H]2[C@]3(C)COC(c4ccco4)O[C@@H]3CC[C@@]2(C)[C@@H]1C/C=C1/C(=O)OCC1OC(C)=O (stereo not given in full),59.5%,89.3%,3.28% (active),35.4%,111%,33.9%,36.1%,129%,-19.8% (active),2.43% (active),-21% (active),-30.9% (active),-8.73% (active),35.8%,48.2%,105,9.51% (active),-28.9% (active),66.8%,8.21% (active)
CCCn1cc(-c2nc(Nc3ccc(C(=O)NCCCCNc4cccc5c4C(=O)N(C4CCC(=O)NC4=O)C5=O)cc3)nc3[nH]ccc23)cn1 (stereo not given),10.4%,54.4%,12.3%,73.9%,59.1%,75.7%,27.3%,-2.58% (active),-15.1% (active),-37.9% (active),25.1%,17.5%,6.6% (active),54.2%,9.82% (active),24.8,7.36% (active),36.3%,6.24% (active),95.6%
CCOC(=O)c1ccc(Nc2nc(NN)nc(-c3ccc(F)cc3)c2C#N)cc1,115%,120%,103%,88.3%,104%,103%,108%,101%,91.9%,89.8%,72.4%,103%,112%,99.5%,98.3%,116,109%,103%,100%,110%
Cc1cc2c(cc1Cl)C(=O)/C(=C/c1ccc(F)cc1)O2,122%,90.8%,82.1%,-80.7% (active),125%,96.9%,75.3%,149%,94.5%,84.3%,89.1%,97.2%,97.5%,106%,90.9%,100,20.9%,124%,97.1%,93.3%
Cc1ccc([C@H]2C(C(=O)c3ccc(Cl)cc3)C3(N[C@@H]2c2ccccc2)C(=O)Nc2ccccc23)cc1 (stereo not given in full),15.6%,29.6%,4.19% (active),17.7%,40.8%,22.5%,32%,75.5%,14.7%,-26.6% (active),23.3%,6.4% (active),66%,52.2%,49.4%,53.2,59.4%,37.3%,60.3%,35.4%
C=C1CC[C@@H]2[C@]3(C)COC(c4cn[nH]c4-c4cccc(Cl)c4)O[C@@H]3CC[C@@]2(C)[C@@H]1C/C=C1/C(=O)OCC1O (stereo not given in full),-23.7% (active),8.03% (active),-69.6% (active),-94.4% (active),3.28% (active),-87.4% (active),32.6%,151%,-14.9% (active),12.7%,14.7%,-11.7% (active),-23.3% (active),-62% (active),35.2%,49.6,-44.1% (active),-62% (active),26.8%,-56.4% (active)
N=C1N=C(SCc2nc3ccccc3[nH]2)NC(=O)/C1=C/c1ccc(Cl)cc1,105%,106%,98.6%,70.5%,143%,99.6%,85.9%,122%,100%,99.5%,98.7%,96.9%,102%,113%,95.6%,111,110%,114%,98.3%,100%

# — PubChem BioAssay (NCI)
